# Among all 5,500 compounds or so, about 2,000 (36%) were called active. Roughly 18% stayed inconclusive and do not appear here. The list shows a part of the results. Unmarked numbers belong to inactive results. No stated cut-off is given here; in the data, active means normalized growth mostly below about 0.91 (no sharp cut-off); inconclusive means no clear call, values can overlap the other calls; inactive means mostly above about 0.92.
# Experiment: chemical genetic growth profiling, strain panel (AID 1159580);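 further: tested at 20 µM; growth read once vehicle control cultures reached saturation at 30 °C; 1 = growth at the plate median or of vehicle wells; lower values mean less growth of the strain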
# Settings: growth OD
# [1] = S. cerevisiae deletion strains, locus YAL013W, strain DEP1, active compounds read low
# [2] = S. cerevisiae deletion strains, locus YBR229C, strain ROT2, active compounds read low
# [3] = S. cerevisiae deletion strains, locus YCL061C, strain MRC1, active compounds read low
# [4] = S. cerevisiae deletion strains, locus YDL101C, strain DUN1, active compounds read low
# [5] = S. cerevisiae deletion strains, locus YDL134C, strain PPH21, active compounds read low
# [6] = S. cerevisiae deletion strains, locus YDR150W, strain NUM1, active compounds read low
# [7] = S. cerevisiae deletion strains, locus YEL061C, strain CIN8, active compounds read low
# [8] = S. cerevisiae deletion strains, locus YGR078C, strain PAC10, active compounds read low
# [9] = S. cerevisiae deletion strains, locus YHR030C, strain SLT2, active compounds read low
# [10] = S. cerevisiae deletion strains, locus YHR087W, strain rtc3, active compounds read low
# [11] = S. cerevisiae deletion strains, locus YJR043C, strain POL32, active compounds read low
# [12] = S. cerevisiae deletion strains, locus YJR075W, strain HOC1, active compounds read low
# [13] = S. cerevisiae deletion strains, locus YKL190W, strain CNB1, active compounds read low
# [14] = S. cerevisiae deletion strains, locus YLR039C, strain RIC1, active compounds read low
# [15] = S. cerevisiae deletion strains, locus YLR058C, strain SHM2 (second series), active compounds read low
# [16] = S. cerevisiae deletion strains, locus YLR085C, strain ARP6, active compounds read low
# [17] = S. cerevisiae deletion strains, locus YLR262C, strain YPT6, active compounds read low
# [18] = S. cerevisiae deletion strains, locus YML094W, strain GIM5, active compounds read low
# [19] = S. cerevisiae deletion strains, locus YMR219W, strain ESC1, active compounds read low
# [20] = S. cerevisiae deletion strains, locus YMR263W, strain SAP30, active compounds read low
# [21] = S. cerevisiae deletion strains, locus YNL153C, strain GIM3, active compounds read low
# [22] = S. cerevisiae deletion strains, locus YNL298W, strain CLA4 (second series), active compounds read low
# [23] = S. cerevisiae deletion strains, locus YNL322C, strain KRE1, active compounds read low
# [24] = S. cerevisiae deletion strains, locus YNR030W, strain Alg12, active compounds read low
# [25] = S. cerevisiae deletion strains, locus YPL055C, strain LGE1, active compounds read low
# [26] = S. cerevisiae deletion strains, locus YPL241C, strain CIN2, active compounds read low
# [27] = S. cerevisiae deletion strains, locus YPR135W, strain CTF4, active compounds read low
# [28] = S. cerevisiae strains, strain wild type, active compounds read low
# [29] = S. cerevisiae deletion strains, locus YJL187C, strain SWE1, active compounds read low
smiles,measurement,setting,value
O=C(O)CC(CC(=O)Nc1ccc(I)cc1F)c1ccc(C(F)(F)F)cc1 (stereo not given),normalized growth,[1],0.99
same,normalized growth,[2],0.99
same,normalized growth,[3],0.978
same,normalized growth,[4],0.985
same,normalized growth,[5],0.981
same,normalized growth,[6],0.972
same,normalized growth,[7],1
same,normalized growth,[8],1
same,normalized growth,[9],1
same,normalized growth,[10],0.981
same,normalized growth,[11],1
same,normalized growth,[12],0.943
same,normalized growth,[13],1.01
same,normalized growth,[14],1.02
same,normalized growth,[15],0.975
same,normalized growth,[16],1
same,normalized growth,[17],1.02
same,normalized growth,[18],0.989
same,normalized growth,[19],0.984
same,normalized growth,[20],0.969
same,normalized growth,"S. cerevisiae deletion strains, locus YNL128W, strain TEP1, active compounds read low",0.995
same,normalized growth,[21],1.01
same,normalized growth,[22],1.05
same,normalized growth,[23],0.973
same,normalized growth,[24],0.927
same,normalized growth,[25],0.968
same,normalized growth,[26],0.986
same,normalized growth,[27],1.03
same,normalized growth,[28],1
O=C(NCc1nc(-c2ccc(C(F)(F)F)cc2)no1)Nc1ccc(F)cc1F,normalized growth,[1],1.01
same,normalized growth,[2],0.987
same,normalized growth,[4],0.975
same,normalized growth,[5],0.857 (active)
same,normalized growth,[6],1.03
same,normalized growth,[7],0.996
same,normalized growth,[8],0.996
same,normalized growth,[9],1.07
same,normalized growth,[10],0.973
same,normalized growth,[29],0.997
same,normalized growth,[11],1
same,normalized growth,[12],0.967
same,normalized growth,[13],1.01
same,normalized growth,[14],0.981
same,normalized growth,[15],1.01
same,normalized growth,[16],1.04
same,normalized growth,[17],1.02
same,normalized growth,[18],0.968
same,normalized growth,[19],1
same,normalized growth,"S. cerevisiae deletion strains, locus YMR307W, strain GAS1, active compounds read low",0.894
same,normalized growth,[21],0.987
same,normalized growth,[22],1.03
same,normalized growth,[23],1.02
same,normalized growth,[24],0.988
same,normalized growth,[25],0.846
same,normalized growth,[26],0.966
same,normalized growth,[27],1.01
same,normalized growth,[28],1.02
FC(F)(F)c1cc(-n2c(CCc3nc(-c4ccc(Cl)cc4)no3)n[nH]c2=S)cc(C(F)(F)F)c1,normalized growth,[1],0.996
same,normalized growth,[2],0.991
same,normalized growth,[3],0.985
same,normalized growth,[4],0.946
same,normalized growth,[6],0.867
same,normalized growth,[7],1.04
same,normalized growth,[8],0.963
same,normalized growth,"S. cerevisiae deletion strains, locus YGR229C, strain SMI1, active compounds read low",0.991
same,normalized growth,[9],0.993
same,normalized growth,[10],1.03
same,normalized growth,[29],1.01
same,normalized growth,[11],0.978
same,normalized growth,[12],0.978
same,normalized growth,[14],1.05
same,normalized growth,[15],1.01
same,normalized growth,[16],0.97
same,normalized growth,[17],1.02
same,normalized growth,[18],1.03
same,normalized growth,[19],0.994
same,normalized growth,[20],0.957
same,normalized growth,[21],0.95
same,normalized growth,[22],0.981
same,normalized growth,[23],0.989
same,normalized growth,[24],0.975
same,normalized growth,"S. cerevisiae deletion strains, locus YOL006C, strain TOP1, active compounds read low",0.994
same,normalized growth,[25],0.994
same,normalized growth,[26],0.965
same,normalized growth,[27],0.879
